# Fluor 339 460: intrinsic fluorescence of library compounds, ex339/em460 – biochemical, MLSMR library, data from DPM-DC assay, artefact control, profiling panel; 65,000 tested, 5.5% active; fluorescence fold increase at 10 µM; AID 709; compound autofluorescence, ex339/em460 nm, NADH buffer; active compounds read high; 1 = no-compound wells, NADH background;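 active means at 10 µM, mean starting fluorescence two-fold or more over control wells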;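 further: signal is the first read of a kinetic run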
# NADH coupling: blocks coupling enzymes of NAD/NADH assays | coupled PK/LDH NADH assays, four targets | 65,000 tested, 0.02% active | AID 774 | IC50, µM (top dose mostly 10 µM);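 active means single-dose screening hits from any of four coupled enzyme assays that gave an IC50 when retested across doses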;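 further: the DPM-DC format reads NADH fluorescence rather than 340 nm absorbance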
# Abs 340nm: compounds absorbing at 340 nm. 65,000 tested, under 10 active. compound absorbance at 340 nm, fold over control. fold change at 10 µM. AID 708;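 active means at 10 µM dose, initial 340 nm absorbance at least 2 fold that of control wells; inactive means change under 2 fold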;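 further: initial absorbance extrapolated from kinetic A340 decline of NADH oxidation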
# Spn PMK inh: blocks S. pneumoniae phosphomevalonate kinase; purified PMK, PK/LDH-coupled NADH absorbance 340 nm; inhibition, % at 10 µM; 65,000 tested, 0.49% active;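 active means top-ranked compounds by inhibition in the single 10 µM screen, taking a fixed number of the strongest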
# DPM-DC inhibit: blocks S. pneumoniae diphosphomevalonate decarboxylase | purified DPM-DC, PK/LDH coupled NADH fluorescence | calls only at 10 µM | 65,000 tested, 0.49% active;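 active means the 320 compounds with the highest percent inhibition in the single-dose primary screen, excluding strongly autofluorescent ones, cut at about 32% in these data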;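 further: kinetic rate of NADH fluorescence loss reporting ADP formed by the decarboxylase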
# MK inhibit: S. pneumoniae mevalonate kinase inhibition. purified MK, PK/LDH-coupled NADH absorbance 340 nm. inhibition, % at 10 µM. 65,000 tested, 0.48% active. AID 555;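 active means ranked among the strongest by inhibition in the single 10 µM screen, a fixed top-ranked set picked for dose follow-up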
# Hits are given with their value; . = inactive; / = not tested or not shown; + = active, no number; [ ] = remark or other dose. Rows were chosen to be rich in hits. Some 6.8% of all compounds tested hit in one or more screens of this group.
SMILES,Fluor 339 460,NADH coupling,Abs 340nm,Spn PMK inh,DPM-DC inhibit,MK inhibit
COc1ccc(S(=O)(=O)Nc2cccc(Cl)c2)cc1OC,.,.,.,.,.,.
CSc1nc2sc3c(c2c2nnnn12)CCC3,.,.,.,.,.,.
Cc1cn2nc(N)c3ccccc3c2n1,4.97,.,.,.,/,.
COc1ccc(-c2nc(C#N)c(NCCc3ccccc3)o2)cc1OC,3.89,.,.,.,/,.
COc1ccc2nc3oc(C(=O)NCc4cccs4)cc3cc2c1,3.9,.,.,.,+,.
Cc1ccc(NC(=O)c2oc3ccccc3c2NC(=O)c2ccc3c(c2)OCO3)cc1,2,.,.,.,.,.
CSc1nnc(NC(=O)C2CCCCC2)s1,.,.,.,/,.,.
CC(=O)OC1=C(C#N)Cn2ccc3cccc1c32,3.9,.,.,.,/,.
C=CCn1cnc2c(NCc3ccccc3)ncnc21,.,.,.,.,.,+
Cc1ccccc1Cn1nc(C)c(NC(=O)c2cc3nc(-c4ccco4)cc(C(F)(F)F)n3n2)c1C,.,.,.,.,.,.
CCOC(=O)c1cc2c(=O)n3ccccc3nc2n(CCCOC)c1=NC(C)=O,2.44,.,.,.,/,.
COc1ccc(-c2cc(C(F)(F)F)n3nc(C(=O)Nc4cc(C)on4)cc3n2)cc1OC,3.8,.,.,.,/,.
CC1(C)CC(=O)N(CC(=O)O)c2ccccc2S1(=O)=O,.,.,.,.,.,.
COc1ccc(Cl)cc1NC(=O)C1CCCN(S(=O)(=O)c2cccc3nonc23)C1 (centres undefined),.,.,.,.,.,54.0
O=c1[nH]c2cc(Cl)cc(Cl)c2[nH]c1=O,2.5,.,.,.,.,.
O=c1[nH]c(CN2CCN(C/C=C/c3ccccc3)CC2)nc2cc(Cl)ccc12,.,.,.,.,.,.
Nc1cc(N)nc(SCC(=O)NCC2CCCO2)n1 (centres undefined),.,.,.,.,.,.
Cc1nn(-c2ccccc2)c(N2CCCC2)c1/C=N/n1cnc2scc(-c3ccccc3)c2c1=O,3.49,.,.,.,.,.
Cc1n[nH]c(C)c1C(=O)CC1(O)C(=O)N(CCc2ccccc2)c2ccc(Cl)cc21 (centres undefined),.,.,.,.,.,.
Cc1cc2n(n1)C(c1ccccc1)Nc1ccccc1-2 (centres undefined),2,.,.,.,.,.
CCc1nnc(NC(=O)CN2CCOCC2)s1,.,.,.,.,.,.
CCOC(=O)c1c(-c2ccccc2)csc1NC(=O)c1nn(CC)cc1Br,3.5,.,.,.,/,.
Cn1nc(CC(=O)Nc2ncc(Br)s2)c2ccccc2c1=O,.,.,.,25,.,.
CCc1nn(C(C)C(=O)NCCc2ccc(OC)c(OC)c2)c(=O)c2cc3occc3n12 (centres undefined),.,.,.,26.0,.,.
c1ccc(Cn2ncc3c2ncn2c(-c4ccncc4)nnc32)cc1,.,.,.,.,.,.
SMILES,Fluor 339 460,NADH coupling,Abs 340nm,Spn PMK inh,DPM-DC inhibit,MK inhibit
Cn1nc(C(=O)N2CCN(S(=O)(=O)c3ccccc3)CC2)c2ccccc2c1=O,.,.,.,.,.,.
O=C(NCc1ccco1)c1ccc2c(=O)n(CC3CCCO3)c(=S)[nH]c2c1 (centres undefined),.,.,.,.,.,.
COc1ccc(C(=O)N2CCN(c3cccc(Cl)c3)CC2)c(OC)c1,.,.,.,.,.,.
C/C(CC1(O)C(=O)N(C)c2ccccc21)=N\O (centres undefined),.,.,.,.,.,.
Nc1cc(S(=O)(=O)C(F)(F)F)ccc1C(=O)O,.,.,.,.,.,.
CCn1c(SCC(=O)N2CCCc3ccccc32)nc2ccccc2c1=O,.,.,.,.,.,.
CCCOC(=O)c1ccc(OCC(O)CN2C(=O)NC(C)(C)C2=O)cc1 (centres undefined),.,.,.,.,.,.
CCc1cc2c(=O)n(N)c(CCC(=O)O)nc2s1,.,.,.,.,.,.
Cc1cc(O)c(C(C)C)cc1NC(=O)Cn1nc(C)c2ccccc2c1=O,.,.,.,.,.,.
CCCN1c2cccc3cccc(c23)S1(=O)=O,2.2,.,.,.,/,.
CC(C)OC(=O)c1c(NC(=O)c2cccs2)sc2c1CCCC2,2.2,.,.,.,/,.
O=c1oc2c3c4c(cc2cc1-c1nc2ccccc2[nH]1)CCCN4CCC3,2.12,.,.,71.0,/,.
CCCn1c2ccccc2c2nc3ccccc3nc21,2.37,.,.,.,.,.
Cc1cc2c(C)cc(=O)oc2c2c1NCCC2,3.6,.,.,.,/,.
CC1CCc2nc(N)c(C#N)c(-c3ccncc3)c2C1 (centres undefined),3.8,.,.,.,/,.
Cc1ccc(S(=O)(=O)N2CCCCC2)cc1C(=O)c1nccn1C,.,.,.,.,.,.
CCn1c(=O)cc(OCC(=O)N2CCCC2)c2ccccc21,.,.,.,.,.,.
Nc1c(C(=O)NC2CCCC2)sc2nc(-c3cccs3)ccc12,2.8,.,.,.,+,.
CCN(CC)CCCNC(=O)c1ccccc1C,.,.,.,.,.,.
COc1ccc(CNCCNC(=O)c2ccco2)c(OC)c1OC,.,.,.,.,.,.
N#Cc1c(NC(=O)c2ccc(Br)o2)n(-c2ccccc2)c2nc3ccccc3nc12,3,.,.,.,/,.
Cc1ccc(-c2[nH]c(=O)n3ccncc23)s1,.,.,.,.,.,.
Cc1ccnc2ccc(-c3nc4ccccc4o3)cc12,5.01,.,.,.,/,.
COc1cc2c(cc1OC)C(c1ccc3c(c1)OCO3)C1=C(CC(C)(C)CC1=O)N2 (centres undefined),4.88,.,.,.,/,.
Cc1ccc2nc(SCC(=O)N3CCCC3)[nH]c2c1,.,.,.,.,.,.
SMILES,Fluor 339 460,NADH coupling,Abs 340nm,Spn PMK inh,DPM-DC inhibit,MK inhibit
Cc1noc2nc(-c3cccs3)cc(-c3nnc4n3CCCCC4)c12,2.1,.,.,.,/,.
CCCN(Cc1cc2cc(OC)ccc2[nH]c1=O)C(=O)c1ccncc1,.,.,.,.,.,.
Cc1cc2c(ccc3[nH]onc32)n1,.,.,.,.,.,.
CC(CCc1ccccc1)NCC(O)c1ccc(O)c(C(N)=O)c1 (centres undefined),2.48,.,.,.,/,.
CC(C)Sc1nnc(Nc2ccccc2)s1,.,.,.,.,.,.
CCOCC(O)CS(=O)Cc1ccccc1 (centres undefined),.,.,.,.,.,.
OC1CN=C2C=CC=CN2C1 (centres undefined),2.2,.,.,.,.,.
Cc1cnc(N)c2c(=O)oc3ccccc3c12,2.11,.,.,.,/,.

# Screening results (PubChem)
